Compounds with a hit are over-represented: about 21% of the library has one in this group of screens.
Shiga toxin inh = A qHTS for Small Molecule Inhibitors of Shiga Toxin; AID 2315, 2010; actives 9.2% (n = 290,000); Vero cells, Shiga toxin protein synthesis inhibition reporter; inhibition, % at 38.7 µM; in the data active = inhibition mostly above about 28%, no sharp cut-off; inactive = mostly below about 43%; note: 0% is about no effect
Pf growth 48h = Primary qHTS for delayed death inhibitors of the malarial parasite plastid, 48 hour incubation | P. falciparum luciferase growth in erythrocytes, 48 h | Potency, µM (top dose mostly 28.7 µM), for inactives: top-dose activity change, negative = inhibition, usual class: inhibitors | actives 5.9% (n = 310,000) | AID 504832, 2011; note: potency is the fitted concentration of half-maximal effect; % is set by controls: 0 for no effect and ±100 for the full control effect
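Erythrocytes infected with P. falciparum carrying an integrated firefly luciferase reporter (2% hematocrit, 0.1% parasitemia final) were exposed to compounds in RPMI 1640 with 0.5% Albumax at 37 C, 5% CO2. Growth inhibition was scored as reduced luminescence.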
Sm TGR block = qHTS Assay for the Inhibitors of Schistosoma Mansoni Peroxiredoxins; purified TGR, DTNB reduction, TNB absorbance 405 nm; AID 485364, 2010; Potency, µM (doses to about 114 µM), without a hit: top-dose activity change, negative = inhibition, actives largely listed as inhibitors; Schistosoma mansoni thioredoxin glutathione reductase (TGR), Q962Y6; actives 3% (n = 360,000); note: potency is the fitted concentration of half-maximal effect; % is set by controls: 0 for no effect and ±100 for the full control effect; nearly all actives have a fitted effect of over 60% in size
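TGR 20 nM + NADPH 100 uM (dispensed conc.), cpd preinc 15 min RT; start with NADPH (500 uM addition) then DTNB (15 mM addition). Kinetic TNB absorbance, 405 nm filter. Four-parameter Hill fit across titration.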
CHX counter = Cycloheximide Counterscreen for Small Molecule Inhibitors of Shiga Toxin; cell reporter, cycloheximide protein synthesis inhibition counterscreen; actives 12% (n = 300,000); max response, %; in the data active = max response mostly above about 13%, no sharp cut-off; inactive = mostly below about 14%; note: read at 38.3 µM for the half of the compounds with a filed dose; 0% is about no effect
Pf growth 96h = Primary qHTS for delayed death inhibitors of the malarial parasite plastid, 96 hour incubation. P. falciparum luciferase reporter growth, 96 h. Potency, µM (doses to about 28.7 µM), inactives show at the top dose activity change, negative = inhibition, actives largely listed as inhibitors. actives 6.9% (n = 320,000). AID 504834, 2011; note: potency is the fitted concentration of half-maximal effect; % is set by controls: 0 for no effect and ±100 for the full control effect
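Plates of compound plus infected erythrocytes (2% hematocrit, 0.05% parasitemia final) incubate 96 hours, 37 C, 5% CO2. Detection reagent added; reduced luminescence from the parasites' luciferase reporter flags inhibition.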
NS1 function inh = qHTS Assay for Inhibitors of Influenza NS1 Protein Function. Potency, µM (highest dose often 46.1 µM), for inactives: at the top dose activity, positive = more growth. actives 0.4% (n = 270,000); calls by dose curve; note: potency is the fitted concentration of half-maximal effect; actives are rising curves; nearly all actives have a fitted effect of over 50% in size
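Read-out: OD600 growth recovery of NS1-expressing budding yeast. Cells grown overnight at 30C in -URA glucose medium, washed, resuspended and diluted 1:100 in 2% galactose assay medium, pH 6.0. Same strain lacking NS1 served as positive control.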
Starred values were filed as active, the others as inactive; ? = inconclusive; . = not tested or not shown; [ ] = another dose, or the depositor's remark. Unless noted, calls come from the whole dose curve; as a rule, active = well fitted curve in the direction sought with a large enough effect; inconclusive = small, poorly fitted or top-dose-only effect, or another doubt; inactive = no such curve, though single readings can be large; an effect the other way counts as inactive or inconclusive.

SMILES	Shiga toxin inh	Pf growth 48h	Sm TGR block	CHX counter	Pf growth 96h	NS1 function inh
CCOc1ccc(NS(=O)(=O)c2cc(OCC(N)=O)c(C)cc2Cl)cc1	0.8	1.47µM*	4.8%	-0.4	3.7µM*	14.3%
CCn1c(CC(=O)Nc2ccccc2C)nnc1SCC(=O)NC1CCCC1	19.3	?	6.4%	20.6*	27.6%	-7.7%
O=C(NCc1cccnc1)c1ccc2c(c1)C(=O)N(Cc1ccccc1)C2=O	-31.1	16.3%	7.3%	6.9	4.15µM*	-4.9%
CCOC(=O)c1ccc(NC(=O)Nc2c(C)nn(C)c2C)cc1	3.9	0.4%	-3.7%	0.3	11.7µM*	-13.6%
O=C(Cn1c2ncccc2c(=O)n1-c1ccccc1)Nc1ccc(Cl)cc1C(F)(F)F	.	.	2.2%	.	.	.
CCCNC(=O)c1nnsc1S(=O)c1ccc(Cl)cc1 (stereo not drawn)	17.7	?	0.316µM*	36.0*	?	.
COc1ccc2c(c1)-c1nc(NC(=O)c3cc(OC)c(OC)c(OC)c3)sc1CC2	.	.	17.4%	.	.	.
CSc1nnc(C)c(=O)n1COC(=O)c1cc(Cl)ccc1[N+](=O)[O-]	-2.0	5.5%	22.4µM*	2.6	0.0%	.
COc1ccccc1NC(=O)C1=C(C)Nc2ncnn2C1c1cccn1C (stereo not drawn)	.	.	-1.1%	.	.	.
Cc1cc(OCC(=O)NC2CC2)c2c(C)cc(=O)oc2c1	-6.1	-11.6%	-1.3%	-4.6	3.5%	1.7%
CCCCCCCCCC(=O)N/N=C(\C)c1cccnc1	-4.3	-26.2%	-13.0%	-1.2	?	-17.9%
Cc1nn(C(C)C)c(C)c1CN1CCCC(C(=O)c2cccc(OC(C)C)c2)C1 (stereo not drawn)	-7.3	?	0.0%	-2.6	11.7µM*	3.2%
C=CCNC(=O)C(=O)Nc1cc2c3c(c1)CCC(=O)N3CCC2	37.8	-11.7%	-7.8%	-2.0	-2.8%	-11.3%
COc1cc2c(cc1OC)C(C)N(C(=O)c1cccc([N+](=O)[O-])c1)CC2 (stereo not drawn)	-7.8	-8.0%	1.9%	-3.7	0.522µM*	.
Cc1cccc(NS(=O)(=O)c2cccc(C(=O)N3CCCC3)c2)c1	.	0.0%	-5.2%	.	8.8%	.
Cc1ccc(NC(=O)COC(=O)Cc2cccs2)cc1S(=O)(=O)N1CCOCC1	-8.8	-16.0%	?	2.4	-16.0%	0.3%
CCc1ccc(S(=O)(=O)N(C(=O)Oc2ccccc2)c2ccc3oc(C)c(C(=O)OC)c3c2)cc1	.	.	8.2%	.	.	.
CCOC(=O)C1(CCCc2ccccc2)CCN(CCCn2cccn2)CC1	-6.8	?	5.8%	-0.4	10.4µM*	0.5%
O=c1cc(-c2ccncc2)oc2ccccc12	22.7	.	12.9%[11.4 µM]	9.7	15.4%	-48.8%
Cc1ccc(C(=O)Oc2ccc(N3C(=O)CCC3=O)c(C)c2)cc1	7.3	-4.8%	2.4%	10.3	30.5%[5.75 µM]	1.8%
Cc1[nH]n(-c2ccccc2)c(=O)c1C=Nc1ccc2[nH]c(=O)[nH]c2c1	-4.3	2.1%	9.8%	1.6	22.3%	17.8%
COc1ccc(NC(=O)C2CCCC2)cn1	3.7	14.5%	-3.8%	-0.6	39.3%	.
COc1cc(-c2nnn(CC(=O)NC3CCS(=O)(=O)C3)n2)ccc1OCc1ccccc1 (stereo not drawn)	44.4*	40.0%	?	16.9*	216.9%	-3.4%
CC1(C(=O)N2CCC(CC3CC(c4cccc(Br)c4)=NO3)(C(=O)NCC3CCCCC3)CC2)CC1 (stereo not drawn)	-10.4	?	-22.9%	-2.3	2.94µM*	26.2%
O=[N+]([O-])c1ccccc1S(=O)(=O)N1CCN(C2CCN(Cc3ccccc3)CC2)CC1	-13.7	-19.6%	-33.3%	-2.7	-16.2%	4.3%
SMILES	Shiga toxin inh	Pf growth 48h	Sm TGR block	CHX counter	Pf growth 96h	NS1 function inh
C/C(=N\NC(=O)c1ccccc1F)c1cccc(NC(=O)c2ccc(C)cc2)c1	58.3*	69.1%	?	33.7*	5.22µM*	-3.0%
COc1ccc(NC(=O)Cn2c(=O)n(Cc3nc(C)no3)c(=O)c3cc4c(cc32)OCO4)cc1OC	.	.	33.4%	.	.	.
COc1cc(NC(=O)c2ccc3c(c2)OCO3)ccc1NC(=O)c1ccco1	4.2	21.0%	-0.2%	0.6	-12.8%	9.4%
CN(CCO)c1cc(N2CCCCC2)c2nonc2c1[N+](=O)[O-]	-5.6	-3.7%	17.8µM*	-3.0	?	.
Cc1ccc(N(CC(=O)Nc2ccc(-c3nc4ccc(C)cc4s3)cc2)S(C)(=O)=O)cc1	116.6*	193.2%	16.8%	57.8*	81.7%	-2.8%
CCOc1cc(C(=O)Nc2ccc(-c3nc4ncccc4o3)cc2C)cc(OCC)c1OCC	.	.	-0.9%	.	.	.
CN(C)CCNC(=O)c1ccc2c(c1)NC(=O)c1ccccc1S2	-14.5	11.7µM*	3.6%	3.0	?	8.3%
COc1ccc(/C=N\NC(=O)COc2ccccc2Cl)cc1Cn1nc(C)cc1C	-12.6	-0.2%	2.0%	-3.9	?	-7.8%
Cc1ccc(CNC(=O)CC2Oc3ccccc3NC2=O)cc1 (stereo not drawn)	.	.	9.6%	.	.	.
N#C/C(=C/c1ccc(N2CCOCC2)o1)c1nc2ccccc2[nH]1	57.9*	100.8%	?	33.6*	8.4%	25.5%
COc1ccc(NC(=O)C2C3CCC4C(CCC32)C4(Cl)Cl)cc1 (stereo not drawn)	-2.1	3.5%	-9.6%	-5.7	5.22µM*	7.2%
Nc1nnc(CC(=O)Nc2ccccc2)s1	8.2	-21.5%	-1.7%	10.3	-2.9%	2.7%
CN1CCN(C(=O)c2ccccc2NC(=O)c2ccc(C(C)(C)C)cc2)CC1	9.7	-9.9%	0.0%	14.3	?	9.4%
Cc1ccc2nc3ccc(N4CCCCCCC4)nn3c(=O)c2c1	56.3*	40.1%	4.5%	28.1*	.	-5.6%
O=C(CSc1nnc(CNC(=O)c2ccc(F)cc2)o1)Nc1nccs1	-5.2	5.5%	16.3%	-1.0	38.3%	10.8%
CCc1nnc(NS(=O)(=O)c2ccc(NC(=S)NC(=O)c3ccc(OC)cc3)cc2)s1	-2.7	?	39.8µM*	1.0	-2.3%	?
Cc1noc(NS(=O)(=O)c2ccc(NC(=O)c3ccc(Br)cc3)cc2)c1C	.	.	-10.9%	.	.	.
Cc1cc(C(F)F)n2nc(C(=O)Nc3ccc(C(C)C)cc3)nc2n1	.	.	-2.2%	.	.	.
O=C(Nc1cccc(S(=O)(=O)N2CCOCC2)c1)C1CCCN(C(=O)c2ccc(Cl)cc2)C1 (stereo not drawn)	-2.6	?	3.9%	-3.3	10.4µM*	-10.8%
Cc1ccc(-c2nc3ccccc3o2)cc1NC(=S)NC(=O)c1cc2ccccc2o1	84.7*	142.1%	1.1%	45.0*	29.0%	?
CCN(CC)CCOC(=O)c1ccc(NC(=O)C(C)NC(=O)C23CC4CC(CC(C4)C2)C3)cc1 (stereo not drawn)	-8.2	-25.7%	-1.6%	-3.8	11.7µM*	5.3%
